According to PubChem BioAssay (NCATS):
Records with an inconclusive call do not appear. A number with no mark means an inactive call. Active and inactive are the calls of the source. Calls come from the whole dose curve; as a rule, active = well fitted inhibition curve with a large enough effect; inconclusive = small, poorly fitted or top-dose-only effect, or effect the other way; inactive = flat fitted curve, though single readings scatter.

The molecules below were run against D(1A) dopamine receptor (Homo sapiens) (UniProt P21728) (assay: HTS Assay for Allosteric Agonists of the Human D1 Dopamine Receptor: Primary Screen for Antagonists (AID 488983; note: nearly all actives have a fitted effect of over 65% in size)). Settings: D1 receptor cell assay, antagonist mode, qHTS titration; series mostly up to 41.8 µM; activity change, negative = inhibition: at the top concentration.
D(1A) dopamine receptor (Homo sapiens), sequence (P21728 whole entry, looked up): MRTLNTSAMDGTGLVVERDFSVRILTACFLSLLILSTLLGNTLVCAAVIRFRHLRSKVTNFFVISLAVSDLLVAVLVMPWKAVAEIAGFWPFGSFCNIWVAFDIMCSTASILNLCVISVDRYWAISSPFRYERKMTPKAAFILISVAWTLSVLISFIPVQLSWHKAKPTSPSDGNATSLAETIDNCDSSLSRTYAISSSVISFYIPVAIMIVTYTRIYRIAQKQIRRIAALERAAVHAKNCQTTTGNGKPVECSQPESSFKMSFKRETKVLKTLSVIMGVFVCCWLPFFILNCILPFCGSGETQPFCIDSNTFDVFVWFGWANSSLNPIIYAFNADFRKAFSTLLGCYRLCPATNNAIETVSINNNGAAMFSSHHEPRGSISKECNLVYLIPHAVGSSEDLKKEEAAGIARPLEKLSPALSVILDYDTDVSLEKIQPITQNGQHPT
Excerpt: Dopamine receptors (DARs) are involved in the etiology and/or therapy of a number of neuropsychiatric and endocrine disorders. For instance, all receptor-based antiparkinsonian drugs work via stimulating the […] DAR subtype whereas all FDA-approved antipsychotic agents are antagonists of this receptor. […] There are three different types of allosteric modulators that we are seeking, two of which will stimulate or augment receptor signaling, allosteric agonists and potentiators, while the third, allosteric antagonists, will attenuate receptor signaling. The present primary screening assay measures compound agonism by tracking calcium flux in a […], inducible Hek293 Trex D1 cell line.
Freshly passaged cells are plated in 1536 well black, clear bottom plates at a density of 4000 cells/well in 3 ul of complete media containing 1x tetracycline inducer. After an overnight incubation at 30 C in 5% CO2, cells are loaded with 2 ul of the no wash Calcium Assay Kit (ABD Bioquest) and incubated at room temperature for 30 to 90 minutes. A 10 cycle (1 second/cycle) baseline measurement is taken and then the FDSS online 1536 pintool delivers 23 nl of compound library (as well as dopamine controls) to the plate. The plate is measured for kinetically at 1 cycle/sec for 180 seconds and is considered to be the agonist portion of the assay (eg, compounds which activate a positive calcium response during this portion are flagged as potential agonists). Following the 180 second read, 1 ul of an EC80 of dopamine is delivered by an onboard pipette head. Measurements are taken kinetically for an additional 180 seconds.
% is set by controls: 0 for no effect and ±100 for the full control effect; potency is the fitted concentration of half-maximal effect.

Structure (SMILES)	activity change, negative = inhibition	Potency
CC(=O)O[C@H]1C(=O)[C@@]2(C)C([C@H](OC(=O)c3ccccc3)[C@]3(O)C[C@H](OC(=O)[C@H](O)[C@@H](NC(=O)c4ccccc4)c4ccccc4)C(C)=C1C3(C)C)[C@]1(OC(C)=O)CO[C@@H]1C[C@@H]2O (stereo partly specified)	10.2%	–
O=C(c1ccccc1)c1ccc2n1CCC2C(=O)O (stereo unspecified)	1.82%	–
COc1ccccc1N1CCN(CCN(C(=O)C2CCCCC2)c2ccccn2)CC1	-9.23%	–
O=C1NC(=O)C(c2ccccc2[N+](=O)[O-])=C1Nc1ccc(O)c(Cl)c1	-10.9%	–
O=c1ccc2ccc(O)c(O)c2o1	18.4%	–
CCOC(=O)C(C)Oc1cccc2c(=O)n(CC(=O)Nc3ccc4c(c3)OCCO4)ccc12 (stereo unspecified)	6.69%	–
Cc1cccc(C#Cc2ccccc2)n1	4.83%	–
O=C1c2ccccc2-c2n[nH]c3cccc1c23	-17.8%	–
CC(C)c1ccc2c(c1)c(SC(C)(C)C)c(CC(C)(C)C(=O)O)n2Cc1ccc(Cl)cc1	18.2%	–
Nc1ccn([C@@H]2O[C@H](CO)[C@@H](O)C2O)c(=O)n1 (stereo partly specified)	0.127%	–
O=C(CCc1ccc(O)cc1)c1c(O)cc(O)cc1O	-26%	–
Oc1ccc2ccccc2c1SSc1c(O)ccc2ccccc12	-9.28%	–
O=C(O)c1cccnc1Nc1cccc(C(F)(F)F)c1	1.63%	–
NCCCCNCCCN	10.2%	–
CC1(C)C(=O)N(CCN2CCC(C(=O)c3ccc(F)cc3)CC2)c2ccccc21	–	4.47 µM (active)
COc1cc2c(cc1OC)C1CC(=O)C(CC(C)C)CN1CC2 (stereo unspecified)	12%	–

Structure (SMILES)	activity change, negative = inhibition	Potency
OC(CN1CCN(c2cccc(Cl)c2)CC1)C(c1ccccc1)c1ccccc1 (stereo unspecified)	-23.5%	–
O=C1c2c(O)cc(O)cc2OC(c2ccc(O)c(O)c2)C1O (stereo unspecified)	29.3%	–
C[C@@H](N)C1CCC(C(=O)Nc2ccncc2)CC1 (stereo partly specified)	8.05%	–
NC(=NCc1ccccc1)NC(=O)c1nc(Cl)c(N)nc1N	–	5.01 µM (active)
CC1(C)NC(=O)N(c2ccc([N+](=O)[O-])c(C(F)(F)F)c2)C1=O	9.28%	–
Cc1c(OCC(F)(F)F)ccnc1CS(=O)c1nc2ccccc2[nH]1 (stereo unspecified)	-2.46%	–
O=c1cc(N2CCOCC2)oc2c(-c3ccccc3)cccc12	9.6%	–
C[C@H](Cc1ccc(O)c(O)c1)[C@@H](C)Cc1ccc(O)c(O)c1	-21.3%	–
O=c1c(O)c(-c2ccc(O)cc2O)oc2cc(O)cc(O)c12	9.02%	–
Nc1nc(N)c(N=O)c(OCC2CCCCC2)n1	29.2%	–
Oc1ccc(-c2nc(-c3ccc(F)cc3)c(-c3ccncc3)[nH]2)cc1	-5.26%	–
NNc1nncc2ccccc12	13.5%	–
Nc1nc(OCc2ccccc2)c2[nH]cnc2n1	3.87%	–
COc1ccc2cc([C@H](C)C(=O)O)ccc2c1	2.75%	–
Cc1cc(O)c2c(c1)C(=O)c1cc(O)cc(O)c1C2=O	-0.672%	–
